In the library only some 2.8% were active in any assay of this set; here they are far more common.
PP5 inh = PP5 phosphatase inhibitors, primary screen, biochemical, fluorescence. purified PP5c, OMFP substrate fluorescence. AID 1987, 2009. inhibition, % at 6.7 µM. actives 0.18% (n = 320,000). Serine/threonine-protein phosphatase 5 (Homo sapiens), P53041;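 active = inhibition above the campaign's mean inhibition across all tested compounds plus 3 SD, cut at about 9.5% in these data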;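 note: 0% = DMSO only and 100% = 100 µM cantharidin control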
PG9 Ab binder = binders of HIV-1 gp120 antibody PG9, primary screen, biochemical, TR-FRET | HIV-1 gp120 / PG9 antibody interaction | TR-FRET gp120-PG9 antibody binding | inhibition, % at 6.7 µM | actives 0.43% (n = 360,000); in the data active = inhibition above about 8.5%
PP1 counter = PP1-alpha phosphatase inhibitors, primary screen, counter-screen for PP5 inhibitor project, biochemical, fluorescence, OMFP substrate, single point | AID 2235, 2010 | inhibition, % at 6.7 µM | actives 0.9% (n = 320,000) | Serine/threonine-protein phosphatase PP1-alpha catalytic subunit (Homo sapiens), P62136 | purified PP1alpha;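 active = inhibition above the mean inhibition of all tested compounds plus 3 SD, computed separately for each screening campaign, cut at about 15% in these data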
KLK7 zymogen act = proKLK7 zymogen activators, primary screen, biochemical, fluorescence intensity; purified proKLK7, EDANS-DABCYL substrate fluorescence; 100% is mature enzyme control, 0% vehicle; activation, % at 7 µM; actives 0.9% (n = 370,000); AID 652039, 2013;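 active = activation above the mean of all tested compounds plus 3 SD, computed per campaign excluding outliers beyond control limits, cut at about 13% in these data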
NR1D1 modulator = modulators of Rev-erb alpha DNA binding, primary screen, biochemical, FITC-DNA, fluorescence polarization, uHTS; AID 1259318, 2017; Nuclear receptor subfamily 1 group D member 1 (Homo sapiens), P20393; Rev-erbα–FITC-DNA binding, 90 min; actives 0.79% (n = 370,000); activity, % at 10 µM;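 active = activity above about 14%, limit read from the data; passing the limit was not always enough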;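 note: 0% = DMSO wells with 35 nM protein and 100% = DMSO wells with 750 nM protein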
GASC-1 inh = inhibitors of GASC-1 histone demethylase, primary screen, biochemical, fluorescence, DELFIA europium; Lysine-specific demethylase 4C (Homo sapiens), Q9H3R0; GST-JMJD2C(1-420) H3K9me3 demethylation; AID 2099, 2009; actives 0.069% (n = 330,000); inhibition, % at 2.35 µM;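 active = more than half of a compound's replicate wells show inhibition beyond 50%, single wells judged on their own value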;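 note: signal counts dimethyl H3K9 product captured on neutravidin plate; 0% = median of DMSO wells and 100% = 0.3 times that DMSO median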
Target sequence (Q9H3R0 1-420 limits assumed): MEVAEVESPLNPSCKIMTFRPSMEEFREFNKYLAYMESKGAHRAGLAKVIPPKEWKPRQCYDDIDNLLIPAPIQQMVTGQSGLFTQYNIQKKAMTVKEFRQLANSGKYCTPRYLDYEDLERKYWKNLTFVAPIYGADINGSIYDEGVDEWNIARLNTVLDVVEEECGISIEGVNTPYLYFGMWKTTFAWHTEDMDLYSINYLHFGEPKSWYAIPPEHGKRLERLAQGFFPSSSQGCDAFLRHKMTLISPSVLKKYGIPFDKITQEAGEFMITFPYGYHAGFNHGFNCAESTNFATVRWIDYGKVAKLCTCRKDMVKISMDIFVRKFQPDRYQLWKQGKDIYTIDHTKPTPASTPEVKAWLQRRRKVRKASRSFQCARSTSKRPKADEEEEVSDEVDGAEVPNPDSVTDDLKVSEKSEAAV
PP1 inh confirm = PP1 phosphatase inhibitors, confirmation, biochemical, fluorescence, OMFP substrate, triplicate; shares compounds with PP1 counter; purified PP1alpha; inhibition, % at 6.7 µM; actives 52% (n = 1,900); AID 2358, 2010;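 active = mean PP1 inhibition above a set limit taken from the earlier primary screen, cut at about 15% in these data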
PP5 inh counter = PP5 phosphatase inhibition by PP1 hits, confirmation, counter-screen for PP1 inhibitor project, biochemical, fluorescence, triplicate; shares compounds with PP1 counter; purified PP5c, OMFP fluorescence; inhibition, % at 6.7 µM; actives 4% (n = 1,900);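 active = mean PP5 inhibition over triplicate wells above about 9.5% taken from the earlier PP1 screen, limit read from the data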
The depositor's hits bear a star; / = not tested or not shown.

SMILES	PP5 inh	PG9 Ab binder	PP1 counter	KLK7 zymogen act	NR1D1 modulator	GASC-1 inh	PP1 inh confirm	PP5 inh counter
Cc1cccc(-c2cccc3c4c([nH]c23)[C@@H]2C[C@H](N(C)C(=O)c3ccccc3F)[C@H]([C@H](C)O)CN2CC4)c1	/	/	/	0	6	/	/	/
O=C(c1ccc(F)cc1Cl)N1CCCC(c2nc(-c3cccs3)no2)C1 (stereo not drawn)	/	/	/	0	-1	/	/	/
Cc1noc(/C=C/c2ccco2)c1S(=O)(=O)N1CCC(C(=O)N2CCc3ccccc3C2)CC1	6	/	19*	/	/	2	26*	2
Cc1ccc(Oc2nnc(-c3ccc(C)cc3)c3ccccc23)cc1	2	3	41*	-1	8	1	-8	-8
COC[C@H]1CCCN1c1ccc2c(c1)OCCCN(C1CC1)S2(=O)=O	/	/	/	0	-4	/	/	/
Cc1nc(SC(C)C(=O)Nc2cccc(C(F)(F)F)c2)c2c(C)c(C(=O)O)sc2n1 (stereo not drawn)	-1	1	45*	0	1	3	15*	-5
O=S(=O)(c1cccs1)n1cccn1	3	2	-4	0	5	-2	/	/
Cc1cc(N2CCCC2)ccc1/C=N/n1cnnc1	2	1	18*	3	-22	2	1	-7
O=C[C@H](O)[C@@H](O)[C@H](O)[C@H](O)CO	/	/	/	/	3	/	/	/
CCOC(=O)C1=CCN(S(=O)(=O)c2ccc(Br)cc2)C1c1cccc(F)c1 (stereo not drawn)	/	0	/	0	-2	/	/	/
COc1ccc(/C=N/N2C(=O)CSC2=S)cc1Br	-1	0	25*	0	-26	-9	22*	1
CCOC(=O)c1cnc(-n2nc(C)cc2C)nc1NCc1ccc2c(c1)OCO2	3	4	31*	0	-12	-22	59*	-5
O=C(C1CCCN1S(=O)(=O)c1cccc([N+](=O)[O-])c1)N1CCN(c2ccccc2)CC1 (stereo not drawn)	/	/	/	0	-1	/	/	/
COc1ccc(Nc2ncnc3c2cnn3-c2ccccc2)cc1OC	5	-1	1	-1	-4	12	/	/
c1ccc(-c2cc(-c3ccccc3)n3ncnc3n2)cc1	1	1	-3	0	-3	2	/	/
COC1=C[C@H](C(=O)NCc2ccccn2)[C@H](C)[C@@H](c2ccccc2)CC1=O	/	/	/	0	5	/	/	/
COC(=O)C1=C(C)N(C)C(=NCc2ccccc2C(F)(F)F)NC1c1ccc(F)cc1 (stereo not drawn)	/	1	/	1	0	/	/	/
O=C(N/N=C/c1ccsc1)c1c[nH]c2ccccc12	0	-2	38*	0	7	10	-2	0
O=C(Nc1ccccc1Cl)O[C@@H]1CC[C@@]23CCCN2C(=O)CCC[C@H]3C1	/	/	/	/	3	/	/	/
Cc1ccc(C)c(N(C(=O)c2csnn2)C(C(=O)NC2CCCCC2)c2cccnc2)c1 (stereo not drawn)	4	0	5	0	-3	-1	/	/
CN1C(=O)[C@@]2(C3=C(CCCC3=O)OC3=C2C(=O)CC(C)(C)C3)c2ccccc21	/	0	/	0	-3	/	/	/
CCCCCCCCN1C(=O)[C@@H](CC(=O)N2CCCC2)C[C@@]2(C(=O)OC)C1=C[C@H](C(C)(C)C)O[C@@H]2C	/	0	/	0	2	/	/	/
CC(C)(C)c1ccc(C(=O)Nc2ncn[nH]2)cc1	0	1	26*	-1	6	-21	6	-6
O=C(O)C1C2CCC(O2)C1C(=O)NCc1ccccc1Br (stereo not drawn)	34*	0	17*	0	-2	4	10	17*
CCN1/C(=C/C=C/c2sc3ccccc3[n+]2CC)Sc2ccccc21	6	/	18*	/	/	-26	-8	9
SMILES	PP5 inh	PG9 Ab binder	PP1 counter	KLK7 zymogen act	NR1D1 modulator	GASC-1 inh	PP1 inh confirm	PP5 inh counter
CCN(CC)c1ccc(-c2nn3c(-c4n[nH]c5c4CCC5)nnc3s2)cc1	4	0	22*	-2	6	7	31*	1
COc1ccccc1NC(=O)CSc1sc2c(O)cc(=O)[nH]c2c1C#N	-1	0	20*	-1	2	3	0	-2
Cc1cc2oc(=O)c3c(c2cc1OC(=O)c1ccco1)CCCC3	5	-1	-1	1	14	-8	/	/
Cc1cc2oc3ccc(NCCCn4ccnc4)cc3c(=O)c2cc1C	2	-2	25*	-1	-28	16	5	-2
C=CCn1cc(/C=N/Nc2nc3ccccc3[nH]2)c2ccccc21	-2	-4	22*	-2	2	-5	30*	4
Cc1c2oc3c(C)ccc(C(=O)OC(C)C4NC(=O)C(C(C)C)N(C)C(=O)CN(C)C(=O)C5CCCN5C(=O)C(C(C)C)NC4=O)c3nc-2c(C(=O)OC(C)C2NC(=O)C(C(C)C)N(C)C(=O)CN(C)C(=O)C3CCCN3C(=O)C(C(C)C)NC2=O)c(N)c1=O (stereo not drawn)	/	/	/	/	-8	/	/	/
CCOC(=O)c1sc(NC(=O)CSc2nc(C)cc(C)n2)c(C#N)c1C	7	1	-2	0	0	1	/	/
COC(=O)CCC(=O)OC1(C)C(=O)C=C2C=C(C3CC3)N(c3ccc(CO)cc3)C=C2C1=O (stereo not drawn)	7	/	19*	/	/	10	20*	9.9*
Cc1nnc(NC(=O)c2ccc(S(=O)(=O)N3CCCCC3C)cc2)o1 (stereo not drawn)	5	-2	13	0	-7	4	/	/
COc1ccc(C(=O)/C=C/Nc2cccc(C)n2)cc1OC	0	1	35*	0	3	16	1	-3
O=C(O)c1cc(-c2ccccc2Cl)n(-c2cccc(Cl)c2)n1	2	0	18*	0	-7	0	11	-1
C=CCOC(=O)C1=C(C)NC(SCC(=O)Nc2nccs2)=C(C#N)C1c1ccc(Cl)cc1 (stereo not drawn)	1	0	23*	-6	20	7	7	3
COc1ccc(C[C@H]2CN3C(=NC[C@@H]3Cc3ccc(O)cc3)N2C[C@H](C)NC(=O)c2ccc(C)c(Br)c2)cc1	3	/	18*	/	/	-23	10	-4
